Data as given in PubChem BioAssay.
Several values for one entry are separate records, joined by “and”; a condition that tells them apart may be missing. Equal values may be shown once. Activity calls are given as the source filed them.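 The calls were made as follows, unless noted: active = thallium flux through the channel raised or lowered by more than 3 SD from vehicle-only wells, actives on both sides; inactive = the rest.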

Experiments:
[1] = P. berghei load reduction in hepatocytes – cell-based, HepG2, luciferase luminescence, HepG2 viability, primary screen (AID 624349; in the data active = parasite load remaining mostly below about 12%, no sharp cut-off; inactive = mostly above about 10%;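 also: 100% = mean of DMSO negative control wells on the same plate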); conditions: P. berghei liver stage in HepG2, luciferase luminescence, concentration not given here; parasite load remaining: stronger effect = lower value; viability: measured here: HepG2 viability without parasites
[2] = signal quenchers or enhancers, Cy5 substrate/SSB – biochemical, NIH Clinical Collection, E. coli SSB, artefact control for HCV NS3 helicase inhibitor project (AID 743268; call rule not given here); conditions: Cy5-oligo bound E. coli SSB, fluorescence interference
[3] = system: Hepatitis C virus NS3 helicase; experiment: blockers of NS3h binding to DNA – biochemical, fluorescence polarization, NIH Clinical Collection, primary screen (AID 743270; call rule not given here); conditions: NS3 helicase binding to Cy5-dT15 DNA, stronger effect = higher value, concentration not given here
[4] = molecular target: Single-stranded DNA-binding protein (Escherichia coli (strain K12)) (UniProt P0AGE0); experiment: SSB-ssDNA binding inhibitors – biochemical, fluorescence polarization, NIH Clinical Collection, counter-screen for HCV NS3 helicase inhibitor project (AID 743271; in the data active = inhibition above about 28%); conditions: E. coli SSB-DNA binding, stronger effect = higher value, concentration not given here
[5] = compounds distorting NS3 helicase fluorescence signal – biochemical, NIH Clinical Collection, artefact control for HCV NS3 helicase inhibitor project (AID 743272; call rule not given here;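 also: HCV NS3 helicase with a Cy5 labelled single stranded DNA probe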); conditions: fluorescence interference counterscreen, HCV NS3 helicase assay; stronger effect = lower value
[6] = modulation of C. elegans fzo-1 (AID 1259413; call rule not given here;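 also: fzo-1 mutant C. elegans worms in liquid wells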); conditions: C. elegans fzo-1 modulator screen, mean read-out; stronger effect = higher value
[7] = viability loss with induced miR-34 in A549 – imaging, A549 dox-inducible miR-34, nuclei and caspase counts, primary screen (AID 1347080;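 active = compounds whose cell count with miR-34 switched on is under 0.7 times the count with it off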); conditions: A549 miR-34 inducible, Hoechst nuclei count, 48 h
[8] = galactose survival enhancers in mitochondrial complex I cybrids – cell-based, galactose medium, ATP luminescence, primary screen (AID 1645843;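 active = z-score of at least 1.8 in each of two replicates, scored against plate mean and spread of sample wells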;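 also: positive z means more ATP and so rescue of galactose-driven cybrid death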); conditions: complex I mutant cybrid cells, 72 h, stronger effect = higher value
F380Y = experiment: BK channel mutant inhibitors and activators – cell-based, U2OS BacMam, thallium flux, beta subunits, selectivity assay, profiling panel (AID 1259406); conditions: U2OS BacMam BK variants, at 30 µM;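 also: initial slope of Thallos dye fluorescence rise after thallium is added; log ratio against the mean of 0.3% DMSO vehicle wells on the same plate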
F380Y/beta1 = experiment: as above; conditions: U2OS BacMam BK variants, at 30 µM
F380Y/beta2Delta = experiment: as above; conditions: U2OS BacMam BK variants, at 30 µM
F380Y/beta4 = experiment: as above; conditions: U2OS BacMam BK variants, at 30 µM
[9] = molecular target: Calcium-activated potassium channel subunit alpha-1 (Homo sapiens) + Leucine-rich repeat-containing protein 26 (Homo sapiens) (UniProt Q12791+Q2I0M4); experiment: as above; conditions: U2OS BacMam BK variants, F380Y/Slo1WT/gamma1, at 30 µM
R275C = experiment: as above; conditions: U2OS BacMam BK variants, at 30 µM
R275C/beta1 = experiment: as above; conditions: U2OS BacMam BK variants, at 30 µM
R275C/beta2Delta = experiment: as above; conditions: U2OS BacMam BK variants, at 30 µM
R275C/beta4 = experiment: as above; conditions: U2OS BacMam BK variants, at 30 µM
R275C/Slo1WT/beta2 = experiment: as above; conditions: U2OS BacMam BK variants, at 30 µM
[10] = system: Neuropilin-2 / VEGF-C interaction (human); experiment: small molecules blocking Neuropilin-2/VEGF-C interaction – biochemical, microplate binding format, z-score (AID 743281; call rule not given here); conditions: microplate NRP2/VEGF-C binding assay; stronger effect = lower value
[11] = MELAS cybrid and Rieske KO viability enhancers – cell-based, MELAS cybrids, Rieske KO mouse fibroblasts, CellTiter-Glo, primary screen (AID 1508586;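 active = mean z-score across replicates of 1.96 or higher in either the MELAS or the Rieske mutant cell line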;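 also: z relative to plate mean and SD of compound and empty wells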); conditions: low glucose
[12] = stronger effect = lower value, cell number ratio, induced over uninduced
[13] = measured here: relative caspase fold change +Dox/-Dox
[14] = measured here: total cells with miR-34 induction, stronger effect = lower value
[15] = measured here: total cells without miR-34 induction
[16] = MELAS cybrid survival, CellTiter-Glo 48 h, stronger effect = higher value
[17] = Rieske KO mouse fibroblast survival, CellTiter-Glo 72 h

Chain of Calcium-activated potassium channel subunit alpha-1 (Homo sapiens) + Leucine-rich repeat-containing protein 26 (Homo sapiens) (Q2I0M4 whole entry, looked up, one chain of several): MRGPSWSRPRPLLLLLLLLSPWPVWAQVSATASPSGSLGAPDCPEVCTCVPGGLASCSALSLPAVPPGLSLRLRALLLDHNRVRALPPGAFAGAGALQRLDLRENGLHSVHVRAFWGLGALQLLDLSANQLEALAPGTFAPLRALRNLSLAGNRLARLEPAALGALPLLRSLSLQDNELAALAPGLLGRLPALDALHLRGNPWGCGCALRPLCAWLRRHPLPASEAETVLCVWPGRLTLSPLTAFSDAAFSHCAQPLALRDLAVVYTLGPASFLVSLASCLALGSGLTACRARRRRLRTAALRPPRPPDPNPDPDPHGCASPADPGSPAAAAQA

CCOC(=O)[C@@H](CCc1ccccc1)N[C@@H](C)C(=O)N1CCC[C@H]1C(=O)O
11500: cell count [7, 15]
126%: viability [1]
inactive: parasite load remaining [1] 41.4% | fluorescence ratio [2] 1.05 | inhibition [3] -10.4% | inhibition [4] -0.48% | fluorescence ratio [5] 1 | mean signal [6] 237 | fold change [7, 12] 0.958 | z-score [8] 0.835 | log fold change Tl+ flux (F380Y) 0.0242 | log fold change Tl+ flux (F380Y/beta1) 0.0697 | log fold change Tl+ flux (F380Y/beta2Delta) 0.00383 | log fold change Tl+ flux (F380Y/beta4) 0.0422 | log fold change Tl+ flux [9] 0.023 | log fold change Tl+ flux (R275C) 0.0223 | log fold change Tl+ flux (R275C/beta1) -0.00857 | log fold change Tl+ flux (R275C/beta2Delta) -0.00135 | log fold change Tl+ flux (R275C/beta4) -0.0226 | log fold change Tl+ flux (R275C/Slo1WT/beta2) -0.0503
0.517: fold change [7, 13]
11000: cell count [7, 14]

O=C(O)C[C@H](O)C[C@H](O)/C=C/c1c(C2CC2)nc2ccccc2c1-c1ccc(F)cc1
0.319: fold change [7, 13]
active: log fold change Tl+ flux (F380Y/beta1) 0.292 | log fold change Tl+ flux [9] 0.113 | log fold change Tl+ flux (R275C/beta1) 0.226 | log fold change Tl+ flux (R275C/beta2Delta) 0.114 | log fold change Tl+ flux (R275C/beta4) 0.107 | log fold change Tl+ flux (R275C/Slo1WT/beta2) 0.12
60.8%: viability [1]
1740: cell count [7, 14]
inactive: parasite load remaining [1] 177% | fluorescence ratio [2] 0.98 | inhibition [3] -2.84% | inhibition [4] -1.18% | fluorescence ratio [5] 0.96 | outcome [10] | mean signal [6] 212 | fold change [7, 12] 1.25 | log fold change Tl+ flux (F380Y) -0.03 | log fold change Tl+ flux (F380Y/beta2Delta) 0.0555 | log fold change Tl+ flux (F380Y/beta4) 0.0888 | log fold change Tl+ flux (R275C) 0.0026
1390: cell count [7, 15]

COC(=O)Nc1nc2ccc(C(=O)c3ccc(F)cc3)cc2[nH]1
inactive: parasite load remaining [1] 68.5% and 34.2% | fluorescence ratio [2] 1.06 | inhibition [3] -1.19% | inhibition [4] -0.87% | fluorescence ratio [5] 0.95 | z-score [10] 0.511 | mean signal [6] 249 | fold change [7, 12] 1.22 and 1.03 | z-score [11, 16] -2.49 and -1.97 | z-score [8] -1.28 and -0.83 | log fold change Tl+ flux (F380Y) -0.0412 | log fold change Tl+ flux (F380Y/beta1) 0.0196 | log fold change Tl+ flux (F380Y/beta2Delta) -0.0407 | log fold change Tl+ flux (F380Y/beta4) -0.0852 | log fold change Tl+ flux [9] 0.00265 | log fold change Tl+ flux (R275C) -0.0283 | log fold change Tl+ flux (R275C/beta1) -0.0436 | log fold change Tl+ flux (R275C/beta2Delta) -0.052 | log fold change Tl+ flux (R275C/beta4) 0.0237 | log fold change Tl+ flux (R275C/Slo1WT/beta2) 0.00461
1820 and 2010: cell count [7, 14]
1.69 and 0.533: z-score [11, 17]
1.31 and 0.65: fold change [7, 13]
85.5% and 74.5%: viability [1]
1490 and 1950: cell count [7, 15]

CCOC(=O)CCC(=O)OC1C(OC2C(C)C(OC3CC(C)(OC)C(O)C(C)O3)C(C)C(=O)OC(CC)C(C)(O)C(O)C(C)C(=O)C(C)CC2(C)O)OC(C)CC1N(C)C (stereo not given)
10400: cell count [7, 14]
94.7%: viability [1]
inactive: parasite load remaining [1] 56% | fluorescence ratio [2] 1.07 | inhibition [3] 0.45% | inhibition [4] 0.29% | fluorescence ratio [5] 0.98 | mean signal [6] 242 | fold change [7, 12] 0.96 | z-score [8] 0.77 | log fold change Tl+ flux (F380Y) -0.00772 | log fold change Tl+ flux (F380Y/beta1) 0.06 | log fold change Tl+ flux (F380Y/beta2Delta) -0.0119 | log fold change Tl+ flux (F380Y/beta4) -0.0302 | log fold change Tl+ flux [9] -0.0035 | log fold change Tl+ flux (R275C/beta1) 0.019 | log fold change Tl+ flux (R275C/beta2Delta) -0.0301 | log fold change Tl+ flux (R275C/beta4) -0.00612 | log fold change Tl+ flux (R275C/Slo1WT/beta2) 0.000174
1.93: fold change [7, 13]
active: log fold change Tl+ flux (R275C) -0.135
10900: cell count [7, 15]

CC(N)(Cc1ccc(O)c(O)c1)C(=O)O (stereo not given)
0.522 and 3.64: fold change [7, 13]
inactive: parasite load remaining [1] 67.7% | inhibition [3] -3.18% | inhibition [4] -0.48% | fluorescence ratio [5] 0.96 | mean signal [6] 264 | fold change [7, 12] 1.03 and 1.02 | z-score [8] -1.27 and -1.07 | log fold change Tl+ flux (F380Y) -0.0268 | log fold change Tl+ flux (F380Y/beta1) -0.0706 | log fold change Tl+ flux (F380Y/beta2Delta) -0.0381 | log fold change Tl+ flux (F380Y/beta4) -0.00847 | log fold change Tl+ flux [9] -0.0181 | log fold change Tl+ flux (R275C) -0.0316 | log fold change Tl+ flux (R275C/beta1) -0.0727 | log fold change Tl+ flux (R275C/beta2Delta) -0.00349 | log fold change Tl+ flux (R275C/beta4) -0.0805
active: fluorescence ratio [2] 0.1 | log fold change Tl+ flux (R275C/Slo1WT/beta2) -0.125
9990 and 9950: cell count [7, 14]
87.8%: viability [1]
9680 and 9750: cell count [7, 15]

CC1CC2C3CCC4=CC(=O)C=CC4(C)C3(F)C(O)CC2(C)C1(O)C(=O)CO (stereo not given)
inactive: parasite load remaining [1] 69.5% | inhibition [3] -0.45% | inhibition [4] 1.81% | fluorescence ratio [5] 1.04 | mean signal [6] 266 | fold change [7, 12] 0.928 | z-score [8] 1.66 | log fold change Tl+ flux (F380Y) -0.000812 | log fold change Tl+ flux (F380Y/beta1) 0.043 | log fold change Tl+ flux (F380Y/beta2Delta) 0.0297 | log fold change Tl+ flux (F380Y/beta4) -0.00203 | log fold change Tl+ flux [9] 0.021 | log fold change Tl+ flux (R275C) 0.00154 | log fold change Tl+ flux (R275C/beta1) 0.0289 | log fold change Tl+ flux (R275C/beta2Delta) -0.0295 | log fold change Tl+ flux (R275C/beta4) 0.0089 | log fold change Tl+ flux (R275C/Slo1WT/beta2) -0.0137
8000: cell count [7, 14]
active: fluorescence ratio [2] 0.1
108%: viability [1]
0.945: fold change [7, 13]
8620: cell count [7, 15]

CN1[C@@H]2CC[C@H]1CC(OC(=O)C(CO)c1ccccc1)C2 (stereo not given in full)
11100 and 8790 and 10800: cell count [7, 15]
2.84 and 0.579 and 1.47: fold change [7, 13]
inactive: parasite load remaining [1] 41.5% and 46.2% | mean signal [6] 274 | fold change [7, 12] 0.947 and 0.887 and 0.871 | z-score [11, 16] -0.283 and 0.13 | z-score [8] 0.56 and 0.265 | log fold change Tl+ flux (F380Y) 0.0269 | log fold change Tl+ flux (F380Y/beta1) -0.0245 | log fold change Tl+ flux (F380Y/beta2Delta) 0.00535 | log fold change Tl+ flux (F380Y/beta4) 0.0216 | log fold change Tl+ flux [9] 0.00679 | log fold change Tl+ flux (R275C) -0.0152 | log fold change Tl+ flux (R275C/beta1) -0.00104 | log fold change Tl+ flux (R275C/beta2Delta) 0.0208 | log fold change Tl+ flux (R275C/beta4) -0.00928 | log fold change Tl+ flux (R275C/Slo1WT/beta2) 0.0472
87.1% and 116%: viability [1]
10500 and 7790 and 9390: cell count [7, 14]
0.502 and 0.307: z-score [11, 17]
